Source: ChEMBL document CHEMBL3988442, “University of Dundee, Small-Polar-MMV Screening Library” (2021)
For some assays here: Entries with a potency or affinity are not part of this list.

Legend:
Parameters in all cases: scale not given: direction of the effect not stated beside the values
[1] = biological target: Protein translocase subunit SecA (Escherichia coli (strain K12)) (UniProt P10408); assay: Assay to Identify E. coli SecA ATPase Inhibitors; type: functional; conditions: 30 µM
[2] = biological target: T1, Ubiquitin-activating enzyme e1, putative (Leishmania donovani (strain BPK282A1)) (UniProt E9BSI1); assay: Leishmania donovani Ubiquitin Activating Enzyme (LdE1); type: functional; conditions: 30 µM
T1 sequence (whole entry): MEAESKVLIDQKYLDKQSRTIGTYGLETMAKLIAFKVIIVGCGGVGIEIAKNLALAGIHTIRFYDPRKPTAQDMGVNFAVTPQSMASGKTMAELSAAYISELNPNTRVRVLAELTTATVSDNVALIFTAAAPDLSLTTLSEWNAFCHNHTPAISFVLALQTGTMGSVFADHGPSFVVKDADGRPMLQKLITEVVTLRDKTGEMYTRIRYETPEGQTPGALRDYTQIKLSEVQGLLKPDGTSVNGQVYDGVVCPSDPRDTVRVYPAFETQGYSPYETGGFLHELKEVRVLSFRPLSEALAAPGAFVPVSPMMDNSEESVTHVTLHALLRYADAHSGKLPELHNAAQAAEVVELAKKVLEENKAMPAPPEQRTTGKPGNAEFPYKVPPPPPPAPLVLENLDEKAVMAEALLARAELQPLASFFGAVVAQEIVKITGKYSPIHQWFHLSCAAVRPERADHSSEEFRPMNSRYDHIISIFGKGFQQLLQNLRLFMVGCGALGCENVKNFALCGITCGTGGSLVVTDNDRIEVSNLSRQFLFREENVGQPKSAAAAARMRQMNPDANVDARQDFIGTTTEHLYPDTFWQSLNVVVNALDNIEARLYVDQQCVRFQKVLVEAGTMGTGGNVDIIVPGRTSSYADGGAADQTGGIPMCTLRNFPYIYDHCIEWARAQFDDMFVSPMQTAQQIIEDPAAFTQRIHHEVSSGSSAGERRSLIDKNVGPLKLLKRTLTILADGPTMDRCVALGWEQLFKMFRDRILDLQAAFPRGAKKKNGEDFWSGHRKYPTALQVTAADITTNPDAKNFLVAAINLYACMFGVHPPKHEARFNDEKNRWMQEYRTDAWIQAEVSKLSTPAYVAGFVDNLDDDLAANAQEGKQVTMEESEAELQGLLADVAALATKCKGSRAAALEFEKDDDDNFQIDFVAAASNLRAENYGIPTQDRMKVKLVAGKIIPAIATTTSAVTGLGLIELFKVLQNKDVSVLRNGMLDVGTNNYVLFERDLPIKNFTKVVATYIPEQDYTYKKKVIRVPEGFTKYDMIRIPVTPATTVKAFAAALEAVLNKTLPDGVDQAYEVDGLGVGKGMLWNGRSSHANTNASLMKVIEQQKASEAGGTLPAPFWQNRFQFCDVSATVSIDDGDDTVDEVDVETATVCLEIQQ

[3] = biological target: AMP-activated protein kinase, AMPK (Homo sapiens) (UniProt P54646+O43741+P54619+Q9UGJ0+Q9Y478+Q13131+Q9UGI9); assay: AMP-dependent Kinase enzyme assay. An in vitro enzyme assay that detects ADP turnover that is directly proportional to AMPK activity. This uses naive AMPK that is activated during the assay with MK-8722; type: functional; conditions: 30 µM
[4] = biological target: Sialic acid-binding Ig-like lectin 9 (Homo sapiens) (UniProt Q9Y336); assay: Hs-Siglec9 ALPHAscreen SOP 20170721; conditions: 10 µM
Trypanosoma cruzi = assay: Trypanosoma cruzi phosphomannomutase and mannose-1-phosphate guanylyltransferase assay; type: functional; conditions: 10 µM
[5] = biological target: T2, Arginase-2, mitochondrial (Homo sapiens) (UniProt P78540); assay: in vitro enzyme assay to detect the production of urea directly proportional to the activity of Arginase II; type: functional; conditions: 33.3 µM; further: in the data most compounds retested in dose-response had high values
T2 sequence (whole entry): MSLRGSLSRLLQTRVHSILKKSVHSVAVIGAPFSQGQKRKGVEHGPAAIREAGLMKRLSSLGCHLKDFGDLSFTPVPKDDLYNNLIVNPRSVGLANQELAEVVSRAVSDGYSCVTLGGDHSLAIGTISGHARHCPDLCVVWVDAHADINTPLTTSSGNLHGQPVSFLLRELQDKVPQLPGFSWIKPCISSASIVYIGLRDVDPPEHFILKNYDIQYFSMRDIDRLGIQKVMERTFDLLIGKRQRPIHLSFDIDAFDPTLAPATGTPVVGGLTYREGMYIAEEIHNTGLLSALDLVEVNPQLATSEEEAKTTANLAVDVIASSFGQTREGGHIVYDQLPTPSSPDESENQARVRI

[6] = biological target: T3, Proteasome subunit beta (Trypanosoma cruzi) (UniProt O96673); assay: Trypanosoma cruzi proteasome chymotrypsin-like activity (TcProtChymo) assay.; further: in the data most compounds retested in dose-response had high values; type: functional; conditions: 9.37 µM
T3 sequence (whole entry): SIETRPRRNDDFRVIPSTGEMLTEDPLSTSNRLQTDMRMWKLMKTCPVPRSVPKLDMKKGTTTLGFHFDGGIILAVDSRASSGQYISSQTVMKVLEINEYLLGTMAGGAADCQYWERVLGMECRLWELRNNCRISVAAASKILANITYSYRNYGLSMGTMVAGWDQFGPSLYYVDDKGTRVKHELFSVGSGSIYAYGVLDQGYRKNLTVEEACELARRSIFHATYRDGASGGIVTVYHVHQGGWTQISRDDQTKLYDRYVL

Homo sapiens = organism: Homo sapiens; assay: To identify inhibition of the IFN signalling (Jak-Stat) pathway via expression of an eGFP reporter gene under the control of an IFN-stimulated response element (ISRE) containing MxA promoter.; type: functional; conditions: 30 µM
[7] = biological target: T4, Tyrosyl-tRNA synthetase, putative (Trypanosoma cruzi (strain CL Brener)) (UniProt Q4DSP6); assay: Trypanosoma cruzi tyrosyl tRNA synthetase (TcYRS) _High Tyrosine SOP; type: functional; conditions: 30 µM; further: in the data most compounds retested in dose-response had high values
T4 sequence (whole entry): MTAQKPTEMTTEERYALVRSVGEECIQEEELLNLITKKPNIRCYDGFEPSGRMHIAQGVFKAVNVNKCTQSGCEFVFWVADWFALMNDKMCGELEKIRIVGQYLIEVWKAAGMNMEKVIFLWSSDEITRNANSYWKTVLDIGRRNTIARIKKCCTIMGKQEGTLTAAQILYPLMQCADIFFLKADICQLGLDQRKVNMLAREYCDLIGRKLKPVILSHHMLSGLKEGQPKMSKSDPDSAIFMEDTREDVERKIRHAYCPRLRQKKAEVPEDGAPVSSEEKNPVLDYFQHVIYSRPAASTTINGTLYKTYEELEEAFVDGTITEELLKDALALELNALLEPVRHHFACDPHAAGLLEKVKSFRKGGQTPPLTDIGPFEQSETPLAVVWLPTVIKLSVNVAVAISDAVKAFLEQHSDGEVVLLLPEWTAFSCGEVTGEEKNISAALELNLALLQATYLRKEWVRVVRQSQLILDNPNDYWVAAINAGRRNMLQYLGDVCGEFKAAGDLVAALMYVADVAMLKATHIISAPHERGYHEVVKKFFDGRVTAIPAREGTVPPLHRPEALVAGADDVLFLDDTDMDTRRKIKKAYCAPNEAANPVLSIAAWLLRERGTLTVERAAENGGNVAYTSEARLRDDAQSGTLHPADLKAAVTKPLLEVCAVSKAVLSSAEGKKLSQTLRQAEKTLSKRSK

[8] = biological target: T4, Tyrosyl-tRNA synthetase, putative (Trypanosoma cruzi (strain CL Brener)); assay: Trypanosoma cruzi tyrosyl tRNA synthetase (TcYRS) SOP; type: functional; conditions: 30 µM
[9] = biological target: Chromo domain-containing protein 1 (Saccharomyces cerevisiae (strain ATCC 204508 / S288c) (Baker's yeast)) (UniProt P32657); assay: ScCHD-1 Enzyme Inhibition Assay; type: functional; conditions: 30 µM; further: in the data most compounds retested in dose-response had high values
Sequence of Chromo domain-containing protein 1 (Saccharomyces cerevisiae (strain ATCC 204508 / S288c) (Baker's yeast)) (P32657 whole entry, the tested form may be a part): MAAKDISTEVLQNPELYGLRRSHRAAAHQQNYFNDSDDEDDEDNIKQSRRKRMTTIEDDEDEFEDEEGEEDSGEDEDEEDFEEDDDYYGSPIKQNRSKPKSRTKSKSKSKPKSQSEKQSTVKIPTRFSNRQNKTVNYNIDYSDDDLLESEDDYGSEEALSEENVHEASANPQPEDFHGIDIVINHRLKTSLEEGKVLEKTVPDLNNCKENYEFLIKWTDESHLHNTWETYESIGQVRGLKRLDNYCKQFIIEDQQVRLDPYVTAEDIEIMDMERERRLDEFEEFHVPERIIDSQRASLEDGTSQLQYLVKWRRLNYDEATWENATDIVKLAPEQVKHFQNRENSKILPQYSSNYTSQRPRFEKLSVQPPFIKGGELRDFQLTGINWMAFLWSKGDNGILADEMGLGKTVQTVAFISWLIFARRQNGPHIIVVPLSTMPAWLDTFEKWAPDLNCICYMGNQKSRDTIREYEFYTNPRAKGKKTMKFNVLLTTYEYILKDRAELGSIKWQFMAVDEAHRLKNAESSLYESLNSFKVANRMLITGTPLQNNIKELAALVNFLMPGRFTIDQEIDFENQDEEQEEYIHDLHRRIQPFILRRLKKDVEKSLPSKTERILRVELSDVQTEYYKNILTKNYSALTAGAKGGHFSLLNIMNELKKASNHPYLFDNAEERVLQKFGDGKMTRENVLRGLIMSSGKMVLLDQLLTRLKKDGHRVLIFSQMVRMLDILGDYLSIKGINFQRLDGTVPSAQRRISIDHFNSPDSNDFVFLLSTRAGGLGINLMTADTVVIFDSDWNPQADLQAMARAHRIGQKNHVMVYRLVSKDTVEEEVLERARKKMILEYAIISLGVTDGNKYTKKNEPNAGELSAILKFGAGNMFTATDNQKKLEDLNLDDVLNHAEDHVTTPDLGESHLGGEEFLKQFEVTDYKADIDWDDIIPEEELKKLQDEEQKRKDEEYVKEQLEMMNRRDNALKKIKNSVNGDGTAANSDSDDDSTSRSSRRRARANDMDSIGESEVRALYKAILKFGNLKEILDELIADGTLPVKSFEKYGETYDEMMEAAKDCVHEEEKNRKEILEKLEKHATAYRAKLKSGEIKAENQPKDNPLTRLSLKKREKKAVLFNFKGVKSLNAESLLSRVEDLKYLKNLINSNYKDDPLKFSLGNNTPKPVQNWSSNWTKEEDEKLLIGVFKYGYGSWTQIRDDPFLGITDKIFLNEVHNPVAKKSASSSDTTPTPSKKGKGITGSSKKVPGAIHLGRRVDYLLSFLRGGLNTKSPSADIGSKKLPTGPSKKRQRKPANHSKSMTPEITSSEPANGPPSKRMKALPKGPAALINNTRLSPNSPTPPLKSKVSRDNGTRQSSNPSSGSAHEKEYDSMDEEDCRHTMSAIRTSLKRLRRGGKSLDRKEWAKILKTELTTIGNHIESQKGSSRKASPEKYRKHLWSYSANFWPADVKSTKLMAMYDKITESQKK

Sequence of Protein translocase subunit SecA (Escherichia coli (strain K12)) (P10408 whole entry): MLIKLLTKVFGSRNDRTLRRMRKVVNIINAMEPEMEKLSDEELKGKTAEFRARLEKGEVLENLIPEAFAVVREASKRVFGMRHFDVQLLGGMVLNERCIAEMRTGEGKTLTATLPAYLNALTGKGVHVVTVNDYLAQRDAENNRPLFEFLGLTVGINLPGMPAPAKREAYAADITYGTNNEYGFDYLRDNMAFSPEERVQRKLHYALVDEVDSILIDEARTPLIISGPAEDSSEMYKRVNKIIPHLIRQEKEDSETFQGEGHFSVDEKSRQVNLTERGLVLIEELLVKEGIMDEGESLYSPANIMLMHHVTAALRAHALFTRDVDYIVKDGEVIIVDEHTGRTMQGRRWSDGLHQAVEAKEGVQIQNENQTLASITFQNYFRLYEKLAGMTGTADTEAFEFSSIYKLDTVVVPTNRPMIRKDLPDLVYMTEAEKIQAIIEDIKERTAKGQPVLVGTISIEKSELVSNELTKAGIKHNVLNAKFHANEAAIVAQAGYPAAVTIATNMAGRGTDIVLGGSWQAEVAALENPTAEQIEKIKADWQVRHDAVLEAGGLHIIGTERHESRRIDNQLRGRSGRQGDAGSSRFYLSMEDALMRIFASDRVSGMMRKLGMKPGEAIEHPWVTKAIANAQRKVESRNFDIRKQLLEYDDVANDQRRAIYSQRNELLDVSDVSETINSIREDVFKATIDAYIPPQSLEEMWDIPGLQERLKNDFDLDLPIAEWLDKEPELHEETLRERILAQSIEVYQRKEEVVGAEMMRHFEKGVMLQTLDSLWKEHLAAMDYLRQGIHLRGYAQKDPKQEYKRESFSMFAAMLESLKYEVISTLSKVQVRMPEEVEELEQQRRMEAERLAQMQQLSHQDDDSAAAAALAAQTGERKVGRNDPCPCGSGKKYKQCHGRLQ
Sequence of Sialic acid-binding Ig-like lectin 9 (Homo sapiens) (Q9Y336 whole entry): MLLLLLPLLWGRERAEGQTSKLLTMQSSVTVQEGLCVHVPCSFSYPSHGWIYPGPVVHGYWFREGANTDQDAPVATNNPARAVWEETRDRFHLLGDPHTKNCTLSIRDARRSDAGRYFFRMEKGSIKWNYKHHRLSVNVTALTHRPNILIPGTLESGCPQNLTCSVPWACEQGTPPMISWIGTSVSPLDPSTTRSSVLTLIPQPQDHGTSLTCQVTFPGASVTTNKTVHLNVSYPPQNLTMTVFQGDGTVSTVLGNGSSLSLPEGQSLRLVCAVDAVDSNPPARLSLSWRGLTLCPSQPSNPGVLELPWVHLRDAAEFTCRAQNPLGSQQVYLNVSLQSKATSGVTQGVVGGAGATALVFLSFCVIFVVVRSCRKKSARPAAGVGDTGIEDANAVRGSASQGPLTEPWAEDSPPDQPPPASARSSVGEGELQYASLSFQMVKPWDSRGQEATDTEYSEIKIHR

Row | Compound | Percent Effect [1] [%] | Percent Effect [2] [%] | Percent Effect [3] [%] | Percent Effect [4] [%] | Percent Effect (Trypanosoma cruzi) [%] | Percent Effect [5] [%] | Percent Effect [6] [%] | Percent Effect (Homo sapiens) [%] | Percent Effect [7] [%] | Percent Effect [8] [%] | Percent Effect [9] [%]
1 | Cc1nc(CN2CCOC(CN(C)c3cccnn3)C2)cs1 (stereo not given) | 0.938 | 0 | -2.69 | -0.951 | 4.8 | 1.47 | 5.74 | 10.8 | 2.86 | 2.35 | 0.286
2 | O=C(c1ccsc1)N1CC(C(=O)N2CCOCC2)C2(CCOCC2)C1 (stereo not given) | -0.06 | 2.6 | 3.52 | 3.83 | -6.21 | -3.23 | 16.5 | 7.29 | -29.6 | -1.28 | -0.146
3 | COc1ncccc1C(=O)N1CC[C@H]2C[C@@H](C)O[C@@H]2C1 | -0.702 | 17.3 | 0.286 | -4.21 | -0.589 | -6.51 | 15.5 | -1.15 | 3.17 | 10.3 | -9.15
4 | CC(C)(NCC(=O)NCC(F)(F)F)c1ccc2c(c1)OCCO2 | -1.45 | 13.5 | -7.25 | 1.31 | -4.06 | 17.2 | 16 | 5.37 | 1.48 | 18.5 | -4.3
5 | CN(C)C[C@H]1OC[C@@H]2CCN(C(=O)c3cccn3C)C[C@@H]21 | -3.89 | 0 | -8 | 19.3 | 4.59 | 9.18 | 6.44 | 4.8 | 6.45 | 13.6 | -6.04
6 | CN1CCc2c(C#N)c(NCCCN3CCOCC3)n3cnnc3c2C1 | -3.76 | 10.5 | 2.8 | 1.44 | -1.46 | -1.18 | 13.7 | -9.43 | 4.25 | 10.4 | -1.19
7 | CCOCCN1CCN(Cc2nnc(C3CC3)o2)CC1CC (stereo not given) | -2.67 | 11 | -18 | 17.7 | 8.03 | 18.6 | 1.95 | 2.56 | 2.15 | 7.5 | -5.28
8 | O=C(c1ccco1)N1CCC2(CCOC2)C1 (stereo not given) | -0.538 | 12 | -4.74 | -1.73 | -2.16 | 3.35 | 20.1 | -9.81 | 1.06 | 7.69 | -7.58
9 | Cc1ccc(S(=O)(=O)NC2CC2)cc1C | 1.16 | -1.39 | -6.59 | 11.8 | 0.875 | 20.3 | 0 | 28.3 | -1.05 | 0 | 0.926
10 | Cc1cc(O)c(OCC(=O)/N=c2\[nH]cc(C)s2)cn1 | -5.77 | 18.4 | 3.17 | 0.981 | 3.6 | -5.92 | 5.85 | -4.26 | 5.32 | 10.4 | -2.08
